Values without a mark were called inactive. Results filed as inconclusive are left out. Entries that show only a call come without a potency. Calls of active or inactive are those of the source. Unless noted, the call rests on the fitted dose curve; in most records, active means well fitted curve in the direction sought with a large enough effect in the repeat runs; inconclusive means weak or mixed curves; inactive means no such curve, though single readings can be large; an effect the other way counts as inactive or inconclusive.
Columns and labels:
[1] = qHTS assay for small molecule agonists of the p53 signaling pathway (AID 651631; calls by dose curve; further: nearly all actives have a fitted effect of over 15% in size)
Method in brief: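 HCT-116 p53RE-bla reporter line, 16 h compound treatment at 37 °C, then fluorescence after 2 h with B/G FRET substrate.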

[2] = qHTS assay for small molecules that induce genotoxicity in human embryonic kidney cells expressing luciferase-tagged ATAD5 (AID 651632); further: nearly all actives have a fitted effect of over 15% in size; further: potency means the concentration at half of the fitted maximal effect
Method in brief: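 Cells were seeded at 2,000 per well, dosed with compound, and incubated 16 hr at 37C in 5% CO2. Luciferase activity was then quantified after a 30 min room-temperature incubation with Amplite.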

[3] = qHTS assay for small molecule agonists of the p53 signaling pathway - cell viability (AID 651633; calls by dose curve;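 further: p53RE-bla HCT reporter cells with a stable beta-lactamase p53 reporter; series mostly up to about 83 µM; nearly all actives have a fitted effect of over 30% in size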)
Method in brief: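 p53RE-bla cells, seeded at 4,000 per well and rested 5 h at 37 C/5% CO2, received compounds in DMSO for 16 h at 37 C. CellTiter-Glo was then added, and luminescence was read after 30 min at room temperature to gauge cytotoxicity.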

[4] = qHTS assay for small molecules that induce genotoxicity in human embryonic kidney cells expressing luciferase-tagged ATAD5 - cell viability (AID 651634; calls by dose curve; further: nearly all actives have a fitted effect of over 25% in size)
Method in brief: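 Cells (HEK293T, luciferase-tagged ATAD5) are seeded at 2,000 per well, dosed with compound or DMSO vehicle, and incubated 15.5 hr at 37C and 5% CO2. CellTiter-Fluor is added for 30 min before fluorescence is measured.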

[5] = qHTS assay for small molecule disruptors of the mitochondrial membrane potential - cell viability (AID 720634; calls by dose curve;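 further: human HepG2 liver cancer cells; series mostly up to about 83 µM; nearly all actives have a fitted effect of over 20% in size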)
Method in brief: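 Cytotoxicity was measured by ATP quantitation in HepG2 wells that had first been treated with compound for 1 hr and stained with m-MPI dye; CellTiter-Glo incubation was 30 min at room temperature.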

[6] = qHTS assay for small molecule disruptors of the mitochondrial membrane potential (AID 720635)
Method in brief: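 HepG2 cells (2,000/well) attached overnight at 37C, then took compound for 1 hr at 37C, 5% CO2. Mito-MPS dye was added for 30 min; fluorescence was read at 490/535 nm (monomers) and 540/590 nm (aggregates).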

[7] = qHTS assay to test for compound auto fluorescence at 590 nm (red) in HepG2 cells (AID 720674)
Method in brief: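 Intrinsic compound fluorescence in the red window (Ex/Em 540/590 nm) is measured in attached HepG2 cells exposed for 1 hr, DMSO vehicle as baseline, benchmarked to Rose Bengal sodium.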

[8] = qHTS assay to test for compound auto fluorescence at 535 nm (green) in HepG2 cells (AID 720675)
[9] = qHTS assay to test for compound auto fluorescence at 460 nm (blue) in HEK293 cells (AID 720678)
Method in brief: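 Blue-channel (Ex/Em 405/460 nm) intensity measured in HEK293 cultures after overnight compound exposure at 37C; signal expressed relative to triamterene. Cells plated 2,000 per well in 10% dialyzed FBS medium and allowed 4-5 hr to attach.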

[10] = qHTS assay to test for compound auto fluorescence at 535 nm (green) in HEK293 cells (AID 720680)
[11] = qHTS assay to test for compound auto fluorescence at 460 nm (blue) in HEK293 cell free culture (AID 720681)
Method in brief: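 Test compounds were pinned into cell-free culture medium (DMEM with 10% FBS) and fluorescence was read directly at Ex/Em 405/460 nm. Signals were expressed as fluorescence equivalents of triamterene, with DMSO vehicle as control.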

[12] = qHTS assay to test for compound auto fluorescence at 590 nm (red) in HEK293 cell free culture (AID 720683)
Method in brief: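 Tox21 10K library compounds were pinned into cell-free DMEM with 10% FBS and fluorescence was read at excitation 540 nm. Activity is expressed as Rose Bengal sodium equivalency.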

[13] = qHTS assay to test for compound auto fluorescence at 590 nm (red) in HepG2 cell free culture (AID 720684)
Method in brief: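 Readout: intrinsic compound fluorescence at 590 nm emission after 540 nm excitation, scaled to Rose Bengal sodium. Matrix was cell-free MEM with 10% FBS; DMSO vehicle wells served as control.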

[14] = qHTS assay to test for compound auto fluorescence at 460 nm (blue) in HepG2 cell free culture (AID 720685)
Method in brief: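 Cell-free plates of MEM plus 10% FBS received 23 nL compound or DMSO vehicle; blue-channel (405/460 nm) intensity scored against triamterene as reference fluorophore.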

[15] = qHTS assay to test for compound auto fluorescence at 535 nm (green) in HepG2 cell free culture (AID 720686)
[16] = qHTS assay to test for compound auto fluorescence at 460 nm (blue) in HepG2 cells (AID 720687)
Method in brief: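 Cells (2,000/well in MEM with 10% FBS) attached overnight at 37 C, then were exposed to compound or DMSO for 1 hr at 37 C, 5% CO2. Fluorescence read at Ex/Em 405/460 nm, expressed as triamterene-equivalent signal.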

[17] = qHTS assay to test for compound auto fluorescence at 590 nm (red) in HEK293 cells (AID 720679)
Method in brief: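 Red-channel autofluorescence (Ex/Em 540/590 nm; Rose Bengal sodium reference) was measured after overnight 37C, 5% CO2 exposure of attached HEK293 cells, 2,000 per well in medium with 10% dialyzed FBS.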

[18] = qHTS assay to test for compound auto fluorescence at 535 nm (green) in HEK293 cell free culture (AID 720682)
Method in brief: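 Steps: dispense DMEM/10% FBS into empty wells; pin in compound or DMSO; measure fluorescence at 485/535 nm. Values are fluorescein equivalents.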

[19] = target: Glucocorticoid receptor (Homo sapiens) (UniProt P04150); experiment: qHTS assay to identify small molecule agonists of the glucocorticoid receptor (GR) signaling pathway (AID 720691; active means well fitted activation curve with a large enough effect in the signal ratio in the repeat runs, not every such curve was filed as active; the % refers to the signal ratio)
Sequence of Glucocorticoid receptor (Homo sapiens) (P04150 whole entry, looked up): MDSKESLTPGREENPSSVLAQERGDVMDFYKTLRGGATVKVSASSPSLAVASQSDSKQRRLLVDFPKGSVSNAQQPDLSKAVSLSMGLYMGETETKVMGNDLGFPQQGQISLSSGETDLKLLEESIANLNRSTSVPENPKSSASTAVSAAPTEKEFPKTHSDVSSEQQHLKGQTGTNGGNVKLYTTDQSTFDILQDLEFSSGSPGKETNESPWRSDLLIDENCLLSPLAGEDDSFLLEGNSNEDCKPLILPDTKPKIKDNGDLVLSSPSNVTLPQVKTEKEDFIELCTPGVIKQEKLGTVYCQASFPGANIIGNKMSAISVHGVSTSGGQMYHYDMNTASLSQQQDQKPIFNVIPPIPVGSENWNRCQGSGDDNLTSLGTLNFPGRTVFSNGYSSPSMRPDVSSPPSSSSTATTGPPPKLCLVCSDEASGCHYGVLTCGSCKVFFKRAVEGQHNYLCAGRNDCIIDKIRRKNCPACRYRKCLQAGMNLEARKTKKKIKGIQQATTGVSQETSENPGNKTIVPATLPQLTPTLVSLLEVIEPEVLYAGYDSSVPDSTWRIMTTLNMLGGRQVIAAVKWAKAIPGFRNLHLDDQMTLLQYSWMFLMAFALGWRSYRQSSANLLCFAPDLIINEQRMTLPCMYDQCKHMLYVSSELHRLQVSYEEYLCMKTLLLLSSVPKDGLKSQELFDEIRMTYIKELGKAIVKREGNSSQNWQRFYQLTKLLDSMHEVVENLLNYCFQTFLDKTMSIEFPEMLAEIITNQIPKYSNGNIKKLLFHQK
Method in brief: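 Steps: seed GR-bla HeLa cells, incubate 4 h at 37 C/5% CO2; pin-transfer DMSO-dissolved compounds; incubate 18 h at 37 C; add LiveBLAzer B/G FRET substrate; after 2 h at room temperature, measure fluorescence.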

[20] = target: Glucocorticoid receptor (Homo sapiens) (UniProt P04150); experiment: qHTS assay to identify small molecule antagonists of the glucocorticoid receptor (GR) signaling pathway (AID 720692; active means well fitted inhibition curve with a large enough effect in the signal ratio in the repeat runs, not every such curve was filed as active; the % refers to the signal ratio)
Method in brief: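 Antagonism was scored as loss of dexamethasone-driven (5 nM final) reporter signal in HeLa cells bearing a glucocorticoid response element–beta-lactamase construct, after 18 h compound exposure at 37 C and 2 h FRET substrate loading.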

SMILES | outcome [1] | Potency [2] | outcome [3] | Potency [4] | outcome [5] | Potency [6] | outcome [7] | outcome [8] | outcome [9] | outcome [10] | outcome [11] | outcome [12] | outcome [13] | outcome [14] | outcome [15] | outcome [16] | outcome [17] | outcome [18] | Potency [19] | outcome [20]
N#Cc1ccc(C(=O)O)cc1 | inactive | inactive | inactive | inactive | inactive | inactive | inactive | inactive | inactive | inactive | inactive | inactive | inactive | inactive | inactive | inactive | – | – | – | –
Cc1ccc2c(c1)OCC(=O)CO2 | inactive | inactive | inactive | inactive | inactive | inactive | inactive | inactive | inactive | inactive | inactive | inactive | inactive | inactive | inactive | inactive | inactive | inactive | inactive | inactive
ClCCCl | inactive | inactive | inactive | inactive | inactive | inactive | inactive | inactive | inactive | inactive | – | inactive | inactive | inactive | inactive | inactive | inactive | inactive | inactive | inactive
c1ccc2c(c1)ccc1c3ccccc3ccc21 | inactive | 881 nM (active) | inactive | inactive | inactive | inactive | inactive | inactive | inactive | inactive | inactive | inactive | – | inactive | inactive | inactive | inactive | inactive | – | –
CC(=O)NCc1c(I)c(NC(C)=O)c(I)c(C(=O)O)c1I | inactive | inactive | inactive | inactive | inactive | inactive | inactive | inactive | inactive | inactive | inactive | inactive | inactive | inactive | inactive | inactive | inactive | inactive | – | –
CCc1ccc(C=O)cc1 | inactive | inactive | inactive | inactive | inactive | inactive | inactive | inactive | inactive | inactive | inactive | inactive | inactive | inactive | inactive | inactive | – | inactive | inactive | inactive
CN(C)C(=O)CNC(=O)Cc1ccccc1 | inactive | inactive | inactive | inactive | inactive | inactive | inactive | inactive | – | inactive | inactive | inactive | inactive | inactive | inactive | inactive | inactive | inactive | inactive | inactive
CC(C)NCC(O)COc1ccc(COCCOC(C)C)cc1 (configuration not stated) | inactive | inactive | inactive | inactive | inactive | inactive | inactive | inactive | inactive | inactive | – | inactive | – | inactive | inactive | inactive | inactive | inactive | inactive | inactive
CC(C)=O | inactive | inactive | inactive | inactive | inactive | inactive | inactive | inactive | inactive | inactive | inactive | inactive | inactive | inactive | inactive | inactive | inactive | inactive | – | –
OCCCCC(O)CO (configuration not stated) | inactive | inactive | inactive | inactive | inactive | inactive | inactive | inactive | inactive | inactive | inactive | inactive | inactive | inactive | inactive | inactive | inactive | inactive | – | inactive
C=C(C)C(=O)OCCN(CC)CC | inactive | inactive | inactive | inactive | inactive | inactive | inactive | inactive | inactive | inactive | inactive | inactive | inactive | inactive | inactive | inactive | inactive | inactive | inactive | inactive
C=Cc1ccccn1 | inactive | inactive | inactive | inactive | inactive | inactive | inactive | inactive | inactive | inactive | inactive | inactive | inactive | inactive | inactive | inactive | – | inactive | inactive | inactive
CC(=O)/C=C/C1C(C)=CCC(C)C1(C)C (configuration not stated) | inactive | inactive | inactive | inactive | inactive | inactive | inactive | inactive | inactive | inactive | inactive | inactive | inactive | inactive | inactive | inactive | inactive | inactive | inactive | inactive
C=CCCCCCCCCCCCC | inactive | inactive | inactive | inactive | inactive | inactive | inactive | inactive | inactive | inactive | inactive | inactive | inactive | inactive | inactive | inactive | inactive | inactive | inactive | inactive
